# Screening results: PubChem BioAssay, National Center for Advancing Translational Sciences (NCATS)
# Rows were chosen to be rich in hits. Some 21% of all compounds tested hit in one or more screens of this group.
# IL1B secr inh – qHTS for Inhibitors of Inflammasome Signaling: IL-1-beta AlphaLISA Primary Screen | activity change, % at 57.5 µM | THP-1 LPS/ATP IL-1B secretion, AlphaLISA, 16 h; hits give low values | AID 743279, 2014 | 360,000 tested, 4.7% active; in the data active = activity change below about -50%; inconclusive = mostly about -30% to -49%; also: % is scaled to controls: 0 for no effect and ±100 for the full control effect
#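 Secreted IL-1B measured by AlphaLISA bead assay after 16 h compound exposure of THP-1 cells; compounds (final up to 57.5 uM) added 1 h before LPS (250 ng/mL) and ATP (1.25 mM) stimulation; lower signal means less secretion.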
# DT40 TDP1 no CPT – qHTS for Inhibitors of human tyrosyl-DNA phosphodiesterase 1 (TDP1): qHTS in cells in absence of CPT; Potency, µM (series often up to 46.2 µM), for inactives: at the highest dose activity change, negative = growth inhibition, actives largely listed as inhibitors; 420,000 tested, 15% active; DT40 Tdp1-/- hTDP1 cells, no CPT, ATP luminescence, 48 h; AID 686978, 2013; also: potency is read from the fitted curve at half-maximal effect; % is scaled to controls: 0 for no effect and ±100 for the full control effect; nearly all actives have a fitted effect of over 55% in size
#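 Stably hTDP1-transfected Tdp1-null chicken DT40 cells were treated with library compounds minus camptothecin and grown for at least 48 hr at 37 °C, after which cellular ATP was quantified by luminescence.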
# D3 antag – qHTS of D3 Dopamine Receptor Antagonist: qHTS. 360,000 tested, 2.5% active. max response, negative = inhibition, %. AID 652054, 2013. D3R cells, DiscoveRx beta-arrestin luminescence, antagonist mode; hits give low values. D(3) dopamine receptor (Homo sapiens), P35462; in the data active = max response below about -50%; inconclusive = no clear call, values can overlap the other calls; also: % is scaled to controls: 0 for no effect and ±100 for the full control effect
# Target sequence (P35462 whole entry, looked up): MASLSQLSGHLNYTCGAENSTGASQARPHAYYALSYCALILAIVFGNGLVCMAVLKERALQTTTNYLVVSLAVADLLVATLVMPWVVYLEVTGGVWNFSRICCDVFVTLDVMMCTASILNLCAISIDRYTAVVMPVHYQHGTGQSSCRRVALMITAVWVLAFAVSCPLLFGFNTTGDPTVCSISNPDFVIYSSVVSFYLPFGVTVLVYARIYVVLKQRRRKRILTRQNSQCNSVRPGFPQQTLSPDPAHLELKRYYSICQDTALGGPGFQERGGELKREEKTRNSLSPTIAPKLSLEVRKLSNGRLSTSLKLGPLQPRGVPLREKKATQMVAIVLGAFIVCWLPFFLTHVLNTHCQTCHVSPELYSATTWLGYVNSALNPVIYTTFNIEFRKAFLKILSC
#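 Cells plated overnight at 1500 cells/well, then exposed to library compounds with dopamine controls for 90 minutes at 37 degrees C. DiscoveRx reagent added for 30–60 minutes at room temperature; luminescence read, quantitative HTS format.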
# TDP1 cell CPT – qHTS for Inhibitors of human tyrosyl-DNA phosphodiesterase 1 (TDP1): qHTS in cells in presence of CPT; chicken DT40 Tdp1-/-;hTDP1 cells + 20 nM CPT, ATP luminescence, 48 h; Potency, µM (titrated, usually from 46.2 µM), for inactives: at the top dose activity change, negative = growth inhibition, hits mostly inhibitors; 420,000 tested, 12% active; also: potency is read from the fitted curve at half-maximal effect; % is scaled to controls: 0 for no effect and ±100 for the full control effect; nearly all actives have a fitted effect of over 55% in size
#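 Chicken DT40 Tdp1-/- cells complemented with human TDP1, 400 cells/well, exposed to compounds plus 20 nM camptothecin for at least 48 h at 37 C; viability read as ATP content by CellTiter-Glo luminescence.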
# ClpP mod – qHTS Assay for Activators of ClpP | ATP-dependent Clp protease proteolytic subunit (Bacillus subtilis (strain 168)), P80244 | purified B. subtilis ClpP, FRET peptide cleavage, 20 min | Potency, µM (top dose mostly 57.5 µM), without a hit: top-dose activity change, negative = active | 340,000 tested, 1.9% active | AID 651965, 2013; active = well fitted falling curve with a large enough effect; inconclusive = small, poorly fitted or top-dose-only effect; inactive = no such curve, though single readings can be large or run the other way; also: potency is read from the fitted curve at half-maximal effect; the source files actives as falling curves though it sought activators and does not explain the sign; nearly all actives have a fitted effect of over 65% in size
# Target sequence (P80244 whole entry, looked up): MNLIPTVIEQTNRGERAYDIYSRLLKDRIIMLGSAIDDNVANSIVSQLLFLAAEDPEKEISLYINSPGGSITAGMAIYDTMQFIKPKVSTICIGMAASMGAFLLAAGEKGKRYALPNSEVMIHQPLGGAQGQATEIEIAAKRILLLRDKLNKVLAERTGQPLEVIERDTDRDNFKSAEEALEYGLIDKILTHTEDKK
#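 Buffer: 100 mM Tris/HCl pH8, 100 mM KCl, 0.05% low protease BSA, 2.5% glycerol, 0.01% Tween-20. ClpP 10 microg/mL final; 20 min RT; delta FRET normalized to ADEP and DMSO controls.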
# DRD3 agonist – qHTS of D3 Dopamine Receptor Agonist: qHTS | 410,000 tested, 0.58% active | D(3) dopamine receptor (Homo sapiens), P35462 | max activation, % | D3R DiscoveRx beta-arrestin cells, luminescence, 90 min; in the data active = max activation above about 30%; also: 0% is about no effect
#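 Cells at 1500/well, incubated overnight, then treated with pinned compounds (dopamine as control) for 90 min at 37 degrees C. DiscoveRx reagent added for 30 - 60 minutes at room temperature; luminescence read.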
# The depositor's hits bear a star; ? = inconclusive; . = not tested or not shown; ! = repeats disagree. Unless noted, calls follow the shape of the dose curve; as a rule, active = well fitted inhibition curve with a large enough effect; inconclusive = small, poorly fitted or top-dose-only effect; inactive = flat fitted curve, though single readings scatter.
SMILES,IL1B secr inh,DT40 TDP1 no CPT,D3 antag,TDP1 cell CPT,ClpP mod,DRD3 agonist
Cc1ccsc1C(=O)C1CCCN(Cc2cnc(N3CCCC3)s2)C1 (stereo unspecified),8.8,18.4µM*,-78.8*,11.6µM*,.,-17.2
COC(=O)C1=C(c2ccc3ccccc3c2)C[C@@H]2CC[C@H]1N2C(=O)NCc1ccc(F)cc1,-6.8,16.4µM*,-15.4,?,-1.3%,-5.7
COc1cc2c(cc1OC)-c1c(O)c(OC)cc3c1[C@H](C2)N(C)CC3,.,23.7µM*,.,?,.,.
O=C1NC(=O)C(=Cc2ccccc2OCCOc2ccc([N+](=O)[O-])cc2)C(=O)N1,?,?,-16.9,?,.,-4.8
COC(=O)c1nc(-c2ccc3c(n2)C(=O)C(N)=C(OC)C3=O)c(N)c(-c2ccc(OC)c(OC)c2O)c1C,-55.1*,0.92µM*,0.0,0.461µM*,.,0.1
CCCCCCC(=O)CCCCCC/C=C/C[C@@H](O)[C@H](O)[C@@](N)(CO)C(=O)O,.,?,.,?,.,1.8
COc1ccc(S(=O)(=O)N(C)C[C@H]2OCCCC[C@@H](C)Oc3ccc(N(C)C)cc3C(=O)N([C@H](C)CO)C[C@@H]2C)cc1,-24.1,23.1µM*,-19.7,?,-2.1%,-7.2
CCC1(CC)C(=O)NC(=O)N(c2ccccc2)C1=O,8.0,2.1%,6.4,7.8%,1.0%,10.9
C=C1[C@@H](O)C2C=CC[C@H](C)C(=O)[C@@](C)(O)C=C[C@@H](OC(C)=O)[C@@]23C(=O)N[C@H](Cc2ccccc2)[C@@H]3[C@@H]1C (stereo partly specified),.,0.237µM*,.,0.266µM*,.,.
CC(=O)N1N=C2C3CCN(CC3)C2C1c1ccc(F)cc1 (stereo unspecified),0.2,?,0.0,3.4%,-1.1%,3.7
COC(=O)C1=C(c2ccccc2OCc2ccccc2)C[C@@H]2CC[C@H]1N2C(=O)NCc1ccc([N+](=O)[O-])cc1,-52.6*,?,-18.6,23.1µM*,-2.9%,-8.8
COc1ccc(S(=O)(=O)N2CCN(C(=O)c3ccc(COc4ccccc4)o3)CC2)cc1,-14.3,?,-28.3,?,-3.3%,4.9
Cc1cc(C)cc(N2C(=O)NC(=O)/C(=C\c3cccn3-c3ccccc3)C2=O)c1,-98.5*,?,?,?,-21.2%,-3.4
COc1ccc(CN2Cc3cc(-c4ccccc4)ccc3-n3nncc3C2)cc1,-27.9,?,30.0,?,-0.8%,4.6
CCOC(=O)CC1c2ccccc2-n2nncc2CN1Cc1ccc(OC)cc1 (stereo unspecified),8.6,?,-2.2,?,-0.2%,6.9
COc1cc(C)c(CN2CC=C(c3ccc(F)cc3)CC2)cc1C,8.4,?,-75.9*,-9.6%,0.7%,-10.1
COc1ccc(-c2nn(-c3ccccc3)cc2C(=O)N2c3ccc(C)cc3C3CN(C)CCC32)cc1 (stereo unspecified),?,25.9µM*,1.2,?,.,9.2
COc1ccc(NC(=O)c2ccccc2SCc2ccccc2)cc1,?,4.61µM*,-11.1,5.17µM*,-2.3%,-10.0
CN(C)CCCOc1nn(Cc2ccccc2)c2ccccc12,-9.9,23.1µM*,-93.1*,?,4.4%,-86.9
c1ccc(-c2ccc(C(c3ccccc3)n3ccnc3)cc2)cc1 (stereo unspecified),-22.1,23.1µM*,-5.1,10.3µM*,0.7%,-7.6
CCCCn1c(C)c(C(=O)O)c2cc(OC)c3ccccc3c21,28.9,8.4%,25.8,-13.8%,3.3%,14.0
O=C1NC(=S)NC(=O)C1=Cc1cccn1-c1ccc(O)cc1,-102.0*,5.17µM*,-14.3,3.66µM*,0.3%,-3.6
CCCCn1nnnc1C(CCc1ccccc1)N1CCC(n2c(=O)[nH]c3ccccc32)CC1 (stereo unspecified),-55.8*,11.6µM*,91.4,11.6µM*,1.9%,18.4
CCC(=O)O[C@@H]1CC(=O)O[C@H](C)C/C=C/C=C/[C@H](O)[C@H](C)C[C@H](CC=O)[C@H](O[C@@H]2O[C@H](C)[C@@H](O[C@H]3C[C@@](C)(O)[C@@H](OC(=O)CC)[C@H](C)O3)[C@H](N(C)C)[C@H]2O)[C@H]1OC,.,?,.,?,.,7.4
Cc1ccc(-n2c(C)nc3cc(Cl)ccc3c2=O)nc1,16.0,13.3%,11.2,-5.9%,-1.9%,5.7
SMILES,IL1B secr inh,DT40 TDP1 no CPT,D3 antag,TDP1 cell CPT,ClpP mod,DRD3 agonist
Clc1ccc(C2=CCC[C@H]3CC[C@@H]2N3)cn1,.,-16.6%,.,1.7%,.,.
CC(C)(N)Cc1ccc(Cl)cc1,.,-27.5%,.,?,.,7.7
CN(C)c1ccc([N+](=O)[O-])c([N+](=O)[O-])c1,-58.6*,?,-14.9,?,.,-10.3
CNCC(O)c1ccc(OC(=O)C(C)(C)C)c(OC(=O)C(C)(C)C)c1 (stereo unspecified),?,?,-3.8,9.03µM*!,1.9%,39.5*!
O=C1NC(=O)C(=Cc2ccc3ccccc3c2)C(=O)N1,?,-1.6%,24.6,6.7%,4.2%,0.1
CS(=O)(=O)OCC(O)C(O)COS(C)(=O)=O (stereo unspecified),.,10.6µM*,.,13.3µM*,.,-16.4
Cc1cccc(Cc2cnc[nH]2)c1C,.,-2.5%,.,6.6%,.,5.1
Cc1cc(C(=O)C[N+]23CCN(CC2)CC3)c(C)n1-c1ccc(Br)cc1,-26.2,-12.9%,7.3,0.9%,.,-10.1
O[C@@H]1CCCC[C@H]1N1CCC(c2ccccc2)CC1,17.9,-0.8%,-7.0,9.7%,-1.4%,-55.8
COC(=O)C1=C(c2cc3ccccc3s2)C[C@@H]2CC[C@H]1N2C(=O)NCc1ccco1,-16.3,?,-8.7,?,1.0%,-5.1
COC(=O)C1=C(c2ccccc2OCc2ccccc2)C[C@@H]2CC[C@H]1N2C(=O)NCc1ccc(Cl)cc1,-29.5,?,-2.1,?,-0.4%,-14.0
CC(C)CN(C(=O)CN1CC=C(c2ccccc2)CC1)c1c(N)n(CC(C)C)c(=O)[nH]c1=O,-5.7,18.4µM*,2.5,?,.,-1.6
